# Measured values published in the supplement of paper PMC6555819.
# System: VDR:RXRa (NR concentration 270 nM, RXRa partner concentration 90 nM)
# Assay: PBM binding z-score (relative to random genomic background probes); higher = stronger binding; sequences stand for … in GC…GCGATTGACAGCGTAGAATGAAGG
# Procedure: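 Protein-binding microarray (Agilent 4x180K custom design, double-stranded 60-nt probes: 5' GC cap, 34-nt variable region, 24-nt constant primer region; full probe sequence given). Purified or IVT nuclear receptor:RXRα heterodimers (3:1 NR:RXRα, mostly 270:90 nM) or homodimers were incubated for 1 h in PBS with 2% milk and no ligand, then detected with Alexa488 antibodies. Fluorescence from o1-orientation probes (~5 replicates averaged) was converted to z-scores against 500 random hg19 background probes. Variable regions are seed direct-repeat (DR0–DR5) sites, all their single-nucleotide variants and half-site ablations.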
row,Sequence,PBM binding z-score
1,GTTAGCAGGCCATTTGGGTCACTCAATGACGGGC,0.985
2,CGAACTAGGTCATCCAGGAAAGTGAATACATTGA,2.24
3,CAGCCTAGGTCAGGGACAGTATAGGAGGAACGTT,0.484
4,CTCGAAAGGTCGGGTGAGGTGAGTATACGGATAA,3.18
5,AGAACGAGGGCAATGAGTTGATAGCGCGGGTGGC,5.04
6,GCATATAGGTTATACAAGGTGAAAGTCCGATTGT,1.57
7,CCTACTGGGCCAAACAGGTCATTGATGCCGATAA,2.82
8,CCGAGTAGGTTATGGAGCATTCAGGCAACGGTGA,-0.239
9,CCGACTGGGGCAAGGTTACCATAACGCACAGCCA,0.0411
10,AATACAGGGTCACTAGGCCAGAGTCGGTACGAAT,4.03
11,GGACCGAGGGCAAAGTTGATAGCATCTGTCGACG,0.837
12,AGTCCAAGTTCATCTAGGTAACGTAAGATATGCT,4.48
13,ACAGAAAGGTGAGTGAAGGTAACTCAGCTGGACG,0.368
14,TCTTGTACATCAACAGGAGGTTAAGAAAGATCGA,0.977
15,AGTCAAAGTTCACAAGGTAACGTAAGATTCAGCT,4.25
16,TCTCGGAGGACACGAAGGTCAGATCTTTCCAGAG,2.61
17,TAGCCTAGGTCATGGGTCAGTATACCACGCGAAC,3.31
18,GCTTACGGGTCAAATGTTATAGCATGAATAGAAT,3.64
19,CCTACTGGGCCAAAAAGGTCATTGACGCCGATAA,4.36
20,GCTATTAGTTGAAAGGGCAAACGAATGATTCTCG,0.622

row,Sequence,PBM binding z-score
1,TGTCAAAGTTGAAAGGTAACGTAAGTATCCACAC,0.996
2,TCTTGTAGATCAATCGAGGTTAAGAAAGTGCGCT,1.75
3,TCTATTTGTTGAAGGGCAACCGACGAGTCCGTTT,1.19
4,GCGACTGCGGCAAAGCAGGTTACCATAAGGTTGG,-0.392
5,ATCTCTAGGTAACAAGTTCAGAGAAAGAGAGGAC,2.01
6,CCTACTGGACCAAAAAGGTCATTGATGCCGATAA,4.77
7,CGAACTAGGTCATTCACAGGACAGTGAATAGTAA,2.53
8,GCGACTGGGGCACCAGCAGGTTACCATAACTTAA,-0.157
9,CAAACTAGGTCACGAAAGCTCAAAGTCGAATGAC,2.37
10,CCTAGTTGGTCAACGTCACACACGCTATAGGTAC,0.309
11,TCTTGTAGATCCATAGAGGTTAAGAAAGTGCGCT,1.69
12,GCTAGTTGGTCGGTAAAAGGTCACACACCGGTCG,3.89
13,CGCCCAAGGTCATAGGAGGTCAGTGAAGACAGAT,6.21
14,CCTAGCAGGCCAGGGTCAATCAAGCATTTCGCTT,2.86
15,TCTATTAGTTTAAGGGCAACCGACGAGTCCGTTT,1.61
16,AGTCAAAGTTCAGGACGAGCTAACGTAAAGCACG,1.8
17,CCTCGGACGACAGAAGGTCAGAGCTGTCCGCTTT,0.84
18,GCGACTGGGGCTTCAGCAGGTTACCATAACTTAA,-0.361
19,ACAGACAGATGAGTGAAGGTAACTCAGCTGGACG,-0.157
20,TCTATTAGTTGATTAGGGCAACCGGAACAGCGGA,0.629
